Experiments:
Assay in all cases: DAPPL (digital affinity profiling via proximity ligation, sequencing); 10 mM Tris-HCl pH 7.5, 50 mM NaCl, 1 mM DTT, 4% glycerol, room temperature, 30 min; GST-TFs on glutathione beads, 16-mer random dsDNA library, 0.1% formaldehyde crosslink after washing; high values mean tight binding
FLI1 = molecular target: T1, FLI1 (Homo sapiens, UniProt Q01543 1-452); conditions: protein: recombinant; tags: N-terminal GST; dsDNA, one strand shown
T1 sequence: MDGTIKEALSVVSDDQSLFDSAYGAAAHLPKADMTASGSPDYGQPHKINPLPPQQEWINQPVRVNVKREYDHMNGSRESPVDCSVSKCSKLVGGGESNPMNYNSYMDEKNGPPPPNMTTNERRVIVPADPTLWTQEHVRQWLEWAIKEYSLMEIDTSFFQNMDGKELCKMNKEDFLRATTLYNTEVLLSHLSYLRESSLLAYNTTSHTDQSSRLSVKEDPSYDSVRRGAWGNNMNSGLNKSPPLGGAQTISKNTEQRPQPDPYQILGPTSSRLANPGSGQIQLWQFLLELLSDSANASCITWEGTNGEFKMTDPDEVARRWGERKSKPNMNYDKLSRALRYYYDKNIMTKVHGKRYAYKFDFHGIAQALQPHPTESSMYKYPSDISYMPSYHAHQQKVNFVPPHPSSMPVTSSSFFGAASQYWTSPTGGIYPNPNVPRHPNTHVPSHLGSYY
Summary of the method: (§1)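 A tag-only sample was pooled with DNA-barcoded human transcription factors that had been expressed in yeast as GST fusions and captured on glutathione beads. The pools were incubated for 30 min at room temperature with 200 nmole of a random double-stranded 16-mer DNA library in Tris/NaCl/DTT/glycerol buffer, then washed, crosslinked with 0.1% formaldehyde, proximity-ligated (BsaI/T4 ligase, 1 h, 37 °C), PCR-amplified and sequenced on an Illumina NextSeq500. Binding signal is each hexamer's read frequency for a factor divided by its frequency for the tag-only sample.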

ELK1 = molecular target: T2, ELK1 (Homo sapiens, UniProt P19419 1-428); conditions: protein: recombinant; tags: N-terminal GST; dsDNA, one strand shown
T2 sequence: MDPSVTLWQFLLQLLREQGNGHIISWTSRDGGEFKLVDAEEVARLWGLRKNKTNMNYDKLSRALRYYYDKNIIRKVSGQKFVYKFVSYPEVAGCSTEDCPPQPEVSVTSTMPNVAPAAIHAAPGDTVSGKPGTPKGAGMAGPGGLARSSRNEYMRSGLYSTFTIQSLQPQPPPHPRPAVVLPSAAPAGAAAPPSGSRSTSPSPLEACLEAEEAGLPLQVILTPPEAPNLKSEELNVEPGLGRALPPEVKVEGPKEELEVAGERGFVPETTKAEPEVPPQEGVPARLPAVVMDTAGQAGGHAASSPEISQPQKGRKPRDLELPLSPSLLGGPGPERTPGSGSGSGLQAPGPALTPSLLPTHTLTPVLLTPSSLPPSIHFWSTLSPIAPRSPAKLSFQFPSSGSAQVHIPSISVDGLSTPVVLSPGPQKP
Summary of the method: as §1

GABPA = molecular target: T3, GABPA (Homo sapiens, UniProt Q06546 1-454); conditions: protein: recombinant; tags: N-terminal GST; dsDNA, one strand shown
T3 sequence: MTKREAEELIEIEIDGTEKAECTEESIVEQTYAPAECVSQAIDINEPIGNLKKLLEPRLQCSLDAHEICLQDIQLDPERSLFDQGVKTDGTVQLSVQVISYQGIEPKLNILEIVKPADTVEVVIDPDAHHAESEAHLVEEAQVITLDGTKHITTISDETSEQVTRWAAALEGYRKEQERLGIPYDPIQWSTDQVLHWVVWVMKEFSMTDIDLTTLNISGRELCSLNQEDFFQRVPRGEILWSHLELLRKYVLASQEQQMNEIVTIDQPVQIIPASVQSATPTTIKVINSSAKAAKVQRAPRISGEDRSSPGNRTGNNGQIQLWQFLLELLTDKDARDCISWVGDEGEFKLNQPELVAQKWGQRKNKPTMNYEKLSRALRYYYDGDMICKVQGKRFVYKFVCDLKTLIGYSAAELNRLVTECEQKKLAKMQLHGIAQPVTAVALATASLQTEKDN
Summary of the method: as §1

ERG = molecular target: T4, ERG (Homo sapiens, UniProt P11308 1-479); conditions: protein: recombinant; tags: N-terminal GST; dsDNA, one strand shown
T4 sequence: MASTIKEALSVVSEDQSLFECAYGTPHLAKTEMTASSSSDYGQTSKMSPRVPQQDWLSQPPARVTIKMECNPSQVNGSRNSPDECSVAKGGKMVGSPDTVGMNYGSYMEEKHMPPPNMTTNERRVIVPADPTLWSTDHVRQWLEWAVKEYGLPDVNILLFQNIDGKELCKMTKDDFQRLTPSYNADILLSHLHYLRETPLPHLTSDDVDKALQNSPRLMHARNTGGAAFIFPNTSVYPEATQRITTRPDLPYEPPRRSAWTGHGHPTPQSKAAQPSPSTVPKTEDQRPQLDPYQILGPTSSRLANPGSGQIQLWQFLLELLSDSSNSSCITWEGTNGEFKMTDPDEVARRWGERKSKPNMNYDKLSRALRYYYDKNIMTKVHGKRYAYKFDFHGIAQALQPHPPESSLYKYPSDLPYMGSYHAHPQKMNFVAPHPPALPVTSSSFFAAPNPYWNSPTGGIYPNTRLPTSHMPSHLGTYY
Summary of the method: as §1

ELF1 = ELF1 (Homo sapiens, UniProt P32519 1-619); conditions: protein: recombinant; tags: N-terminal GST; dsDNA, one strand shown
ELF1, sequence (P32519 whole entry): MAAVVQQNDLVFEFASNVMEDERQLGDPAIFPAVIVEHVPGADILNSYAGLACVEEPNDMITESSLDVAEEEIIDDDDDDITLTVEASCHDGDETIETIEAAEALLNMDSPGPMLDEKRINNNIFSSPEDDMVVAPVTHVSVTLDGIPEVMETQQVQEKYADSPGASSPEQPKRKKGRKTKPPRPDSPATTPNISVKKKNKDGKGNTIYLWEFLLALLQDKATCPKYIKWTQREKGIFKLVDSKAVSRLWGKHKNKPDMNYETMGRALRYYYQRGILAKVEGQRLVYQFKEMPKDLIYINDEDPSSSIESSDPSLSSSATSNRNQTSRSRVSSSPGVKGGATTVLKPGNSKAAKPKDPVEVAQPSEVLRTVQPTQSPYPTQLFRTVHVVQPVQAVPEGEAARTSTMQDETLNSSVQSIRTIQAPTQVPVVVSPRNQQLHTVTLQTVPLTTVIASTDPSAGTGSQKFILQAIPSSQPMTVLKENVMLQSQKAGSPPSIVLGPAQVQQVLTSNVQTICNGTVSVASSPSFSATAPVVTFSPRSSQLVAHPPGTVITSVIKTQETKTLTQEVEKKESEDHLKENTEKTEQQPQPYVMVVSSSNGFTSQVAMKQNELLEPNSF
Summary of the method: as §1

EHF = molecular target: T5, EHF (Homo sapiens, UniProt Q9NZC4 1-300); conditions: protein: recombinant; tags: N-terminal GST; dsDNA, one strand shown
T5 sequence: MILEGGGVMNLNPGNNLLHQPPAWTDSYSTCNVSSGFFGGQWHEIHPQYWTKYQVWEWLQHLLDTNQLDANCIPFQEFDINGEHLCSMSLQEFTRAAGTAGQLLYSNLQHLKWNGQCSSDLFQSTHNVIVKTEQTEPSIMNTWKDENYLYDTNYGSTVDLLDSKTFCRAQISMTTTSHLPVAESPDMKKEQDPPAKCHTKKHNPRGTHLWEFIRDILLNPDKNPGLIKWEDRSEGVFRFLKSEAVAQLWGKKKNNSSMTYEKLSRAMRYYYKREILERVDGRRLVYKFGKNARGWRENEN
Summary of the method: as §1

SPI1 = SPI1 (Homo sapiens, UniProt P17947 1-270); conditions: protein: recombinant; tags: N-terminal GST; dsDNA, one strand shown
Summary of the method: as §1

SPIB = SPIB (Homo sapiens, UniProt Q01892 1-262); conditions: protein: recombinant; tags: N-terminal GST; dsDNA, one strand shown
SPIB, sequence (Q01892 whole entry): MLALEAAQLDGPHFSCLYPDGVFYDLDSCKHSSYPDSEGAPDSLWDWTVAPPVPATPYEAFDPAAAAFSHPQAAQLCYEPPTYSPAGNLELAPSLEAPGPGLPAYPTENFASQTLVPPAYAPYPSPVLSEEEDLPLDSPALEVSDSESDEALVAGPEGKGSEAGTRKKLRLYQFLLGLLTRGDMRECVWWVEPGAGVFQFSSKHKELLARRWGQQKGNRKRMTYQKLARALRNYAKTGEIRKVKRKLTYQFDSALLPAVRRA
Summary of the method: as §1

ELK3 = molecular target: T6, ELK3 (Homo sapiens, UniProt P41970 1-407); conditions: protein: recombinant; tags: N-terminal GST; dsDNA, one strand shown
T6 sequence: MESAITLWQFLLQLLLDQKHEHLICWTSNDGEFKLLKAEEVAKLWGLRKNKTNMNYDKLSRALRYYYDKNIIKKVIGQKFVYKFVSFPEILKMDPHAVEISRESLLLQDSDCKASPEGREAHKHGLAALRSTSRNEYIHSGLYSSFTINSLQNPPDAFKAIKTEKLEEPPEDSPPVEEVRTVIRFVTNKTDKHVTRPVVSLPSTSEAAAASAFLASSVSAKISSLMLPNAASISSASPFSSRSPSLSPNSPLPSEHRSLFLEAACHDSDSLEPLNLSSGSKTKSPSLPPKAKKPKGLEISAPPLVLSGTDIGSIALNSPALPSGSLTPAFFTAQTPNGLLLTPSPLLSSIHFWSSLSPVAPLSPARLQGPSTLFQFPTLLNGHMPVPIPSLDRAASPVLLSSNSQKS
Summary of the method: as §1

FEV = molecular target: T7, FEV (Homo sapiens, UniProt Q99581 1-238); conditions: protein: recombinant; tags: N-terminal GST; dsDNA, one strand shown
T7 sequence: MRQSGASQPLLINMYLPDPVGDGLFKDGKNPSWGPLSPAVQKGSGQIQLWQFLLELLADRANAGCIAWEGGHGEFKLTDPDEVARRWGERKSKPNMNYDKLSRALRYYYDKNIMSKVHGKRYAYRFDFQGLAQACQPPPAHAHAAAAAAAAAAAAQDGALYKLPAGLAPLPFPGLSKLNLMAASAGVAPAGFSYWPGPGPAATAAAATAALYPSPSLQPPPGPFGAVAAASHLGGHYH
Summary of the method: as §1

ETV5 = ETV5 (Homo sapiens, UniProt P41161 1-510); conditions: protein: recombinant; tags: N-terminal GST; dsDNA, one strand shown
ETV5, sequence (P41161 whole entry): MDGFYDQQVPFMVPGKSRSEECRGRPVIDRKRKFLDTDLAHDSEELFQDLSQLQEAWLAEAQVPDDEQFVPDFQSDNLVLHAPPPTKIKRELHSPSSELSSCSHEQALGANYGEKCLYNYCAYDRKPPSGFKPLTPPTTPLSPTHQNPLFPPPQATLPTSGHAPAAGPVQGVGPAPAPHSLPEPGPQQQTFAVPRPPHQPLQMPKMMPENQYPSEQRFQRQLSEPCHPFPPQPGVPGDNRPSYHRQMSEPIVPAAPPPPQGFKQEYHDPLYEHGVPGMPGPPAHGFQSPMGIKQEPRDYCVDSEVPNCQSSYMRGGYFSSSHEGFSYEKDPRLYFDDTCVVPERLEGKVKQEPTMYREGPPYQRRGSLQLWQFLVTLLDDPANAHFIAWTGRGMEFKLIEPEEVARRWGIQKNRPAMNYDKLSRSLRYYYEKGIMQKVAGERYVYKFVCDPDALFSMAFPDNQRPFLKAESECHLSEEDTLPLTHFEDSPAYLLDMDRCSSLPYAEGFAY
Summary of the method: as §1

HSF1 = HSF1 (Homo sapiens, UniProt Q00613 1-529); conditions: protein: recombinant; tags: N-terminal GST; chain copies: 3; dsDNA, one strand shown
HSF1, sequence (Q00613 whole entry): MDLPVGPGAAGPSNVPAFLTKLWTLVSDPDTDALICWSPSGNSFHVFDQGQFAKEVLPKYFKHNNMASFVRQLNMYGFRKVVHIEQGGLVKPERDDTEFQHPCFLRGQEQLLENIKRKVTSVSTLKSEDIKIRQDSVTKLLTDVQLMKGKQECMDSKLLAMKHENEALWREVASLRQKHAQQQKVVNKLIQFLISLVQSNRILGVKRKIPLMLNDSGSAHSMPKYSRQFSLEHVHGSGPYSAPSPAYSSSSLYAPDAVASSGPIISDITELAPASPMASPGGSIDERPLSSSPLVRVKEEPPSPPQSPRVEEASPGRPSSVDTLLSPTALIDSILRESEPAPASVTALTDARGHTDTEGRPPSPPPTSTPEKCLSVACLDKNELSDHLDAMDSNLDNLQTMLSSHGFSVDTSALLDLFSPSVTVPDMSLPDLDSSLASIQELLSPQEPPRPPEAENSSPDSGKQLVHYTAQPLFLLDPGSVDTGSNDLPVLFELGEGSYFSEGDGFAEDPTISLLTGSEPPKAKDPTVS
Summary of the method: as §1

SPIC = molecular target: T8, SPIC (Homo sapiens, UniProt Q8N5J4 1-248); conditions: protein: recombinant; tags: N-terminal GST; dsDNA, one strand shown
T8 sequence: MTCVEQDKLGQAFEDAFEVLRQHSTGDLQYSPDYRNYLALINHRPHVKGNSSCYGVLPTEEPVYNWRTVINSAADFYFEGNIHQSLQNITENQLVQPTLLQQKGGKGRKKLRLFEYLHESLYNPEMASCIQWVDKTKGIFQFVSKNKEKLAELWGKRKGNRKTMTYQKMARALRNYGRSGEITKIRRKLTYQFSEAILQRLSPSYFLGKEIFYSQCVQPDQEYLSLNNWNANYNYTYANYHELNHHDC
Summary of the method: as §1

ELF4 = ELF4 (Homo sapiens, UniProt Q99607 1-663); conditions: protein: recombinant; tags: N-terminal GST; dsDNA, one strand shown
ELF4, sequence (Q99607 whole entry): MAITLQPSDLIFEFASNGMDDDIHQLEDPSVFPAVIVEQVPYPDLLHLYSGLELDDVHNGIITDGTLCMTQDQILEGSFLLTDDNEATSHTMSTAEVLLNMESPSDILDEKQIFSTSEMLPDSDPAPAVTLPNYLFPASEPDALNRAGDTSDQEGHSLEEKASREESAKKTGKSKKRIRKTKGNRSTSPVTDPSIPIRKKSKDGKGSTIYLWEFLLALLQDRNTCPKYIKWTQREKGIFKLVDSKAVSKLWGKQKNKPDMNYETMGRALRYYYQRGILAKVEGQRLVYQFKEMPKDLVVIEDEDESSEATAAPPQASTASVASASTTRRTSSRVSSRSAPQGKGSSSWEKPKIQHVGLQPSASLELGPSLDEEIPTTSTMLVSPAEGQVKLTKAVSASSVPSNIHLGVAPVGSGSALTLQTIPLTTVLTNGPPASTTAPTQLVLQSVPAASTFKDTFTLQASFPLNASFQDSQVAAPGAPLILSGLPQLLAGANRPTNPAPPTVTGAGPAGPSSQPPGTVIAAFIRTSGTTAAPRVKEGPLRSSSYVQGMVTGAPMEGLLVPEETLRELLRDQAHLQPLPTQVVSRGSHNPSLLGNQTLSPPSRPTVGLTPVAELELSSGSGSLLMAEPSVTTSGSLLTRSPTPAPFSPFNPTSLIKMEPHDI
Summary of the method: as §1

ELK4 = molecular target: T9, ELK4 (Homo sapiens, UniProt P28324-2 1-405); conditions: protein: recombinant; tags: N-terminal GST; dsDNA, one strand shown
T9 sequence: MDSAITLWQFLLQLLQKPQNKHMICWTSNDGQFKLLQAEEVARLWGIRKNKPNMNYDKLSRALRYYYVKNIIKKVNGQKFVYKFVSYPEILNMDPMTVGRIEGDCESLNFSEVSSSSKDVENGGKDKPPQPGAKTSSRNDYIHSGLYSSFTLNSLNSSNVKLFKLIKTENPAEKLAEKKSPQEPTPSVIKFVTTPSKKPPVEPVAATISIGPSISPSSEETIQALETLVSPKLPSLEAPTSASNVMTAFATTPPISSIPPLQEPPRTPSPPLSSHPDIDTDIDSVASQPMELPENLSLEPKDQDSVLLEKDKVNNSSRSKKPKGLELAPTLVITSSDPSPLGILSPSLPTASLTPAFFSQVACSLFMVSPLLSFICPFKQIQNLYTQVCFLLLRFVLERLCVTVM
Summary of the method: as §1

ETV2 = molecular target: T10, ETV2 (Homo sapiens, UniProt O00321 1-342); conditions: protein: recombinant; tags: N-terminal GST; dsDNA, one strand shown
T10 sequence: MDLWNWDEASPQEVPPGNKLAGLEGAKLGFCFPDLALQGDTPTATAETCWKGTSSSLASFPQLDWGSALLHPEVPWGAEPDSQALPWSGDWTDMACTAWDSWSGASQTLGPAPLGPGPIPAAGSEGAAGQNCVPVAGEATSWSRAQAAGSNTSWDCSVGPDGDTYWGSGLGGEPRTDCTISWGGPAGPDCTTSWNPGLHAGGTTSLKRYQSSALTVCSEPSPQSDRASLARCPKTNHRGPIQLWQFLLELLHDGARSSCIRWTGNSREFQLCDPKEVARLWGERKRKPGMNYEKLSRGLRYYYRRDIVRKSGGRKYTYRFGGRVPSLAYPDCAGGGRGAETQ
Summary of the method: as §1

ELF3 = molecular target: T11, ELF3 (Homo sapiens, UniProt P78545 1-371); conditions: protein: recombinant; tags: N-terminal GST; dsDNA, one strand shown
T11 sequence: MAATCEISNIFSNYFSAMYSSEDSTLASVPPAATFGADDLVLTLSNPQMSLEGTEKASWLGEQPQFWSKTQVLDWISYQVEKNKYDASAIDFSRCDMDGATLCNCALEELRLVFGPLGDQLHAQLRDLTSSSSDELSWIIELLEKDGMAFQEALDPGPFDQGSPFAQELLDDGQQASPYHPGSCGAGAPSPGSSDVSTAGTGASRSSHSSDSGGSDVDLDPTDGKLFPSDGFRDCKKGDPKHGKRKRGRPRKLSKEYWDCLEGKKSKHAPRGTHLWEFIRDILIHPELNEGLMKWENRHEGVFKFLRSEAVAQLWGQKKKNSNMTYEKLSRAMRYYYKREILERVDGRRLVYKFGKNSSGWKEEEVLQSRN
Summary of the method: as §1

CRX = CRX (Homo sapiens, UniProt O43186 1-299); conditions: protein: recombinant; tags: N-terminal GST; dsDNA, one strand shown
CRX, sequence (O43186 whole entry): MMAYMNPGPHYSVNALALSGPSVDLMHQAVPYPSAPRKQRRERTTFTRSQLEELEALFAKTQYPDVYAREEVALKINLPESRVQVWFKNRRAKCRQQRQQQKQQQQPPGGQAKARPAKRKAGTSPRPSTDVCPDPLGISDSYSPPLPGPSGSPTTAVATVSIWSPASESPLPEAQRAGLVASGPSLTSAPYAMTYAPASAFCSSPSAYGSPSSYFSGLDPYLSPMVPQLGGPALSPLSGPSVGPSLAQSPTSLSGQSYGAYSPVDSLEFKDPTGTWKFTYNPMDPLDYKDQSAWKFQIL
Summary of the method: as §1

ETV1 = ETV1 (Homo sapiens, UniProt P50549 1-477); conditions: protein: recombinant; tags: N-terminal GST; dsDNA, one strand shown
ETV1, sequence (P50549 whole entry): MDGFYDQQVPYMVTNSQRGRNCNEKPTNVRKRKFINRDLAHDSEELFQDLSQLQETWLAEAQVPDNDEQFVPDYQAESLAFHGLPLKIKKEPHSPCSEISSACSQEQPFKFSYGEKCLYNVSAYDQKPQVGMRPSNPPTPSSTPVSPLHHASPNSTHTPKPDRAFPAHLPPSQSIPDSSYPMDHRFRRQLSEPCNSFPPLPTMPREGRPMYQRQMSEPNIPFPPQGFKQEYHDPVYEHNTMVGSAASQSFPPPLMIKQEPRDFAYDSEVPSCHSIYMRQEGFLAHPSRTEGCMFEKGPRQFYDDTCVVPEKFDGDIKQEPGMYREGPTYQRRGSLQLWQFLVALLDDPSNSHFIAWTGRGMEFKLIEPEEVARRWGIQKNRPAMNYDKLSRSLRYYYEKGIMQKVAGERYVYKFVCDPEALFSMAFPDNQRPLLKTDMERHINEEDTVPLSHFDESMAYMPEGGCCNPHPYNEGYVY
Summary of the method: as §1

Sequence: GCTGTA
- binding signal (FLI1): 1.02 fold enrichment (6-mer frequency, TF over GST control)
- binding signal (ELK1): 1.04 fold enrichment (6-mer frequency, TF over GST control)
- binding signal (GABPA): 1.15 fold enrichment (6-mer frequency, TF over GST control)
- binding signal (ERG): 1.08 fold enrichment (6-mer frequency, TF over GST control)
- binding signal (ELF1): 1.21 fold enrichment (6-mer frequency, TF over GST control)
- binding signal (EHF): 1.1 fold enrichment (6-mer frequency, TF over GST control)
- binding signal (SPI1): 1.04 fold enrichment (6-mer frequency, TF over GST control)
- binding signal (SPIB): 1.04 fold enrichment (6-mer frequency, TF over GST control)
- binding signal (ELK3): 1.14 fold enrichment (6-mer frequency, TF over GST control)
- binding signal (FEV): 1.15 fold enrichment (6-mer frequency, TF over GST control)
- binding signal (ETV5): 1.06 fold enrichment (6-mer frequency, TF over GST control)
- binding signal (HSF1): 1 fold enrichment (6-mer frequency, TF over GST control)
- binding signal (SPIC): 1.36 fold enrichment (6-mer frequency, TF over GST control)
- binding signal (ELF4): 1.08 fold enrichment (6-mer frequency, TF over GST control)
- binding signal (ELK4): 1.09 fold enrichment (6-mer frequency, TF over GST control)
- binding signal (ETV2): 1.08 fold enrichment (6-mer frequency, TF over GST control)
- binding signal (ELF3): 1.07 fold enrichment (6-mer frequency, TF over GST control)
- binding signal (CRX): 1.02 fold enrichment (6-mer frequency, TF over GST control)
- binding signal (ETV1): 1.06 fold enrichment (6-mer frequency, TF over GST control)

Reference: article PMC7862700, “An all-to-all approach to the identification of sequence-specific readers for epigenetic DNA modifications on cytosine”
